Bioassay records: PubChem, several laboratories
Shown are actives, neighbours in structure and some others; about 4.7% of the full set was active somewhere.
MPTP block: blocks calcium-induced mitochondrial swelling. isolated mouse mitochondria, Ca2+ swelling absorbance, 30 min. inhibition, % at 10 µM. 360,000 compounds, 1.4% hits. AID 602449;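 active = inhibition of 50% or more, scaled per plate between neutral and stimulator controls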
KLK7 zymogen act: activators of human kallikrein-7 zymogen; P49862; activation, % at 7 µM; purified proKLK7, EDANS-DABCYL substrate fluorescence; 100% is mature enzyme control, 0% vehicle; 370,000 compounds, 0.9% hits;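 active = activation above the mean of all tested compounds plus 3 SD, computed per campaign excluding outliers beyond control limits, cut at about 13% in these data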
Target sequence (P49862 whole entry, looked up): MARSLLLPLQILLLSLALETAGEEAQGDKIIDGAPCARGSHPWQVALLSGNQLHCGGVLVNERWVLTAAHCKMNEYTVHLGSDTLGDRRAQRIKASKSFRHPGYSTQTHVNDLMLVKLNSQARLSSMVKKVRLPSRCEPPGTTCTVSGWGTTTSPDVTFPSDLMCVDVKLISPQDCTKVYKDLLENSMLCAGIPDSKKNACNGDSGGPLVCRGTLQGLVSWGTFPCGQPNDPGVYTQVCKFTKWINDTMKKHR
ADAM10 inh: inhibitors of human ADAM10; O14672; recombinant ADAM10, EDANS/DABCYL FRET peptide cleavage, 3 h; inhibition, % at 7 µM; 370,000 compounds, 0.62% hits;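 active = inhibition above a per-campaign cutoff equal to the mean of compounds falling between control-based bounds plus 3 SD, cut at about 20% in these data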
rCAG binder: r(CAG) repeat RNA binding; TO-PRO-1 dye displacement fluorescence; inhibition, % at 3 µM; 370,000 compounds, 1.3% hits;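 active = inhibition above the plate cutoff, the mean of all test compounds on that plate plus 3 SD, cut at about 35% in these data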;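 note: higher means more dye released from RNA so lower well fluorescence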
Pemphigus Ab inh: human desmoglein-3 autoantibody binding inhibition | 310,000 compounds, 0.48% hits | P32926 | binding (percent of control), % at 10 µM | DSG3-coupled beads, scFv-anti-DSG3-GFP binding, flow cytometry; hits give low values;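 active = binding more than 3 SD below its plate's average and above zero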;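 note: hits lower antibody fragment binding to DSG3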
ADAM17 inh: ADAM17 inhibition, QFRET primary screen; recombinant ADAM17, EDANS/DABCYL FRET peptide cleavage; inhibition, % at 6.95 µM; 370,000 compounds, 0.83% hits;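 active = inhibition above the mean of compounds lying between control limits plus 3 SD, set per campaign, cut at about 8.5% in these data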
rCAG binder conf: r(CAG) RNA repeat binding, confirmation; shares compounds with rCAG binder; TO-PRO-1 dye displacement fluorescence; inhibition, % at 3 µM; 4,300 compounds, 70% hits;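 active = inhibition above a per-plate cutoff, the mean inhibition of sample wells plus 3 SD, cut at about 35% in these data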;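 note: loss of TO-PRO-1 fluorescence as compound displaces dye from 1x1 AA loop RNA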
DNA CAG counter: DNA CAG dye complex inhibition counter-screen | shares compounds with rCAG binder | d(CAG) DNA oligo TO-PRO-1 dye displacement, fluorescence | inhibition, % at 3 µM | 4,300 compounds, 94% hits;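 active = inhibition above its plate's cutoff, the mean test-well inhibition plus 3 SD, cut at about 4.8% in these data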;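 note: hits displace the dye from DNA and so lower well fluorescence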
DNA CAG DR: counter-screen for rCAG binders: inhibitors of DNA CAG TO-PRO-1 complex; shares compounds with rCAG binder; DNA CAG/GTC duplex TO-PRO-1 dye displacement fluorescence; IC50, µM; 250 compounds, 20% hits; in the data active = IC50 below about 10 µM
A number is an active result; n = inactive; x = no result given.

SMILES	MPTP block	KLK7 zymogen act	ADAM10 inh	rCAG binder	Pemphigus Ab inh	ADAM17 inh	rCAG binder conf	DNA CAG counter	others
C/C(CC(=O)N1CCN(C=O)CC1)=N\NC(=O)c1cc2ccccc2cc1O	n	n	n	53	n	n	n	9.2
Cc1sc(NC(=O)C2=COCCO2)nc1-c1ccc(Cl)cc1	n	n	n	n	n	n	x	x
CCOC(=O)C1CSCCS(=O)(=O)N1Cc1cccc(Cl)c1 (centres undefined)	x	n	n	n	x	n	x	x
Cc1ccc(S(=O)(=O)N2CCN(C(=O)COC(=O)CNC(=O)c3ccccc3)CC2)c(C)c1	n	n	n	n	n	n	x	x
O=C(Cn1cc(COc2ccc3ccccc3c2)nn1)NS(=O)(=O)c1cccc(OC(F)F)c1	n	n	n	55	x	n	71	23	DNA CAG DR=9.3
Cc1nc(-c2ccc(F)cc2)c(CC(=O)N(C)CC(=O)Nc2cccc(F)c2)s1	n	n	n	n	n	n	x	x
Cc1ccccc1S(=O)(=O)Nc1ncnc2scc(-c3ccccc3)c12	n	n	n	55	n	n	50	16
Cc1ccc(/C=C2\SC(=S)N(CC3CCCO3)C2=O)o1 (centres undefined)	n	n	n	46	x	n	40	15
Cc1cc(=O)n(Cc2ccco2)c(=S)[nH]1	n	n	n	n	n	n	x	x
CSCC[C@H](NC(=O)c1cc2c([nH]c3ccccc32)c(-c2ccccc2)n1)C(=O)O	n	n	n	55	n	n	50	14
CCc1nnc(NS(=O)(=O)c2ccc(NC(=O)Nc3ccc(OC)cc3)cc2)s1	n	n	n	54	n	n	n	6.9
CCCCn1c(O)c(/C=C/C=C/C=Nc2ccccc2)sc1=S	n	n	n	40	n	n	n	18
CC1(C(=O)NS(=O)(=O)Cc2ccccc2C(F)(F)F)CCN1C(=O)c1ccccc1 (centres undefined)	n	n	n	n	x	n	x	x
CCOC(=O)C(C)Sc1nc2c(c(-c3cccs3)c1C#N)CCC2 (centres undefined)	n	n	n	n	n	n	x	x
CCOC(=O)C1=C(O)/C(=C\c2ccc(CNC(=O)C(=O)Nc3ccccc3)o2)N=C1C	n	n	n	46	n	n	39	19
O=C1CC(=O)NC(SCC(=O)Nc2ccccc2[N+](=O)[O-])=N1	n	n	n	41	n	n	52	24
CCCCNC(=O)C[C@H]1C(=O)N(CCCOC)C2=CCCCC[C@]21C(=O)OC	x	n	n	n	x	n	x	x
CCCC(=O)N1CCC1(C)C(=O)NS(=O)(=O)c1ccc(C(C)(C)C)cc1 (centres undefined)	n	n	n	n	x	n	x	x
COC(=O)C1=C(C)N(CC(C)C)C(=S)NC1c1ccc(-c2ccccc2)cc1 (centres undefined)	x	n	n	n	x	n	x	x
O=C(c1cnn2c(C(F)(F)F)cc(-c3ccco3)nc12)N1CCCCCC1	n	n	n	n	x	n	x	x
Cc1ccc(Cc2c(-c3cccc(Br)c3)nc3ccc(Br)cn23)cc1	n	n	n	38	x	n	n	9.7
O=C(O)c1cccc(NC(=S)NC(=O)c2cccc(OCc3ccccc3)c2)c1	n	n	n	61	n	n	64	26
O=C(O)COc1ccccc1C=NNc1ccc([N+](=O)[O-])cc1S(=O)(=O)Nc1ccc(Cl)cc1	n	n	n	88	n	n	91	69
CCN(CC)C(=O)C(=O)c1cccn1-c1c(Cl)cccc1C#N	n	n	n	36	n	n	n	n
N#C/C(=C/c1cn(CC(=O)O)c2ccccc12)C(=O)Nc1ccccc1	n	n	n	n	n	n	x	x
SMILES	MPTP block	KLK7 zymogen act	ADAM10 inh	rCAG binder	Pemphigus Ab inh	ADAM17 inh	rCAG binder conf	DNA CAG counter	others
O=C(O)[C@@H]1CCCN1C(=O)c1ccccc1N1C(=O)[C@@H]2Cc3c([nH]c4ccccc34)C(c3cccc(Cl)c3)N2C1=O (some centres undefined)	n	n	n	35	n	n	49	13
CC(C)(C)c1ccc2c(c1)C(=O)c1ccccc1C2=O	n	n	n	n	n	n	x	x
Cc1ccc(NC(=S)N(Cc2ccco2)C2CCN(C(C)C)CC2)cc1	n	n	n	37	n	n	n	n
COc1ccc(NC(=O)COC(=O)CN2C(=O)C3CCCCC3C2=O)cc1 (centres undefined)	n	n	n	n	n	n	x	x
CCCCN(CCCC)c1ccc(C(=O)c2ccccc2C(=O)O)c(O)c1	n	n	n	72	n	n	57	21
CC(=O)Nc1cccc(-c2ccnc3c2CC(C)(C(=O)NCc2cccs2)O3)c1 (centres undefined)	n	n	n	n	x	n	x	x
CCCC[C@@H]1C=C(C(=O)O)[C@H](c2ccc(Cl)cc2)N1S(=O)(=O)c1ccc(C)cc1	n	n	n	58	n	n	54	20
CCN(C(=O)c1cc2c(=O)n3cccc(C)c3nc2s1)C1CCCCC1	n	n	n	n	n	n	x	x
O=C(O)/C(=C\c1ccccc1Cl)c1ccc(S(=O)(=O)N2CCCCC2)s1	n	n	n	51	n	n	n	9.4
CSc1ccc(S(=O)(=O)NCC(=O)OCC(=O)NCc2cccs2)cc1[N+](=O)[O-]	n	n	n	n	n	n	x	x
Cc1ccc([C@@H]2CC=C(C(=O)O)[C@H](c3ccc(C(C)(C)C)cc3)N2S(=O)(=O)c2ccc(C)cc2)cc1	n	n	n	90	n	n	84	48
COC(=O)C(C)(C)ONC(=O)Nc1ccc(Br)cc1	n	n	n	n	n	n	x	x
Cc1ccc(NC(=O)CSc2nnc(NC(=O)C3CC3)s2)cc1	n	n	n	n	n	n	x	x
CCc1ccc(OC(C)C(=O)Nc2ccc(S(=O)(=O)Nc3nccs3)cc2)cc1 (centres undefined)	n	n	n	52	n	n	39	14
CCc1ccc(OCC(=O)NC(NC(=S)Nc2ccc(C)cc2C)C(Cl)(Cl)Cl)cc1 (centres undefined)	n	n	n	n	n	n	x	x
NC(c1csc(NC(=O)Nc2cccc(Cl)c2)n1)C1CCCCC1 (centres undefined)	n	n	n	47	x	n	n	5.9
O[C@@H]1[C@@H](O)[C@H](n2c3ccc(Cl)cc3c3ccc4c5cc(Cl)ccc5[nH]c4c32)OC[C@H]1O	x	n	n	51	x	n	43	27
NC(=S)N/N=C/c1c[nH]c2ccc(OCc3ccccc3)cc12	n	x	x	x	n	x	x	x
